This note sets out measurements from PubChem BioAssay (NCI).

The nature of this experiment: NCI Yeast Anticancer Drug Screen. Data for the rad50EPP+ strain (AID 151).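 Also: 0% = growth of vehicle-treated control cultures.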 The following applies: S. cerevisiae rad50 mutant strain, stronger effect = higher value. The protocol:
Growth inhibition of yeast strains with defined genetic alterations is measured as a screen for potential anti-cancer activity. Selected strains with alterations in DNA damage repair or cell cycle control were exposed to compounds and growth inhibition was measured relative to vehicle treated controls. The strain used in this assay is rad50EPP+

The structures appear in SMILES notation. This is part of a sample that, as a whole, favours compounds with a hit. Of some 79,000 tested, about 15% had one in any assay. Unmarked numbers belong to inactive results. Calls of active or inactive are those of the source. Rule as the data show it: active = growth inhibition above about 70%; inactive = the rest.

On to `Cc1cc(N=Nc2ccc(S(=O)(=O)[O-])cc2)cc(C(=O)[O-])c1[O-].NC1CCCCC1N.[Na+].[Pt+4]`, for which the growth inhibition is, setting by setting: (at 1.2 µM) 25%; (at 3.7 µM) 95% (active); (at 11.0 µM) 99% (active); (at 33.0 µM) 99% (active); (at 100.0 µM) 98% (active).

Consider `CC(C)/C(Cl)=N\OC(=O)Nc1cccc(Cl)c1`, for which the growth inhibition is -2% (at 1.2 µM); -2% (at 3.7 µM); 1% (at 11.0 µM); 2% (at 33.0 µM); 0% (at 100.0 µM).

`CC1=NN(c2cccc(Cl)c2)C(=O)C1`: the growth inhibition runs as follows: (at 1.2 µM) -65%; (at 3.7 µM) -50%; (at 11.0 µM) -38%; (at 33.0 µM) -27%; (at 100.0 µM) -26%.

Consider `COc1cc(C2SCC(=O)N2c2ccc(-c3ccc(-n4c(-c5ccccc5)nc5ccccc5c4=O)cc3)cc2)cc(OC)c1OC` (stereo not given), for which the growth inhibition runs as follows: (at 1.2 µM) -2%; (at 3.7 µM) -1%; (at 11.0 µM) 3%; (at 33.0 µM) 4%; (at 100.0 µM) -1%.

For `CN1c2ccc(Cl)cc2C(=O)NC1c1ccc([N+](=O)[O-])s1` (stereo not given), the growth inhibition is 0% (at 1.2 µM); -4% (at 3.7 µM); 18% (at 11.0 µM); 61% (at 33.0 µM); 67% (at 100.0 µM).

Regarding `O=C(Nc1ccc(Cl)cc1)OCC#CCCl`, the growth inhibition runs as follows: (at 1.2 µM) 76% (active); (at 3.7 µM) 92% (active); (at 11.0 µM) 97% (active); (at 33.0 µM) 98% (active); (at 100.0 µM) 98% (active).

`N#CC(C(=O)Nc1ccccc1)C1=C(Cl)C(=O)c2ccccc2C1=O` (stereo not given): the growth inhibition is 13% (at 1.2 µM); 43% (at 3.7 µM); 97% (active) (at 11.0 µM); 97% (active) (at 33.0 µM); 96% (active) (at 100.0 µM).

For the molecule `FC(F)(F)c1nc2nc(Cl)c(Cl)nc2n1CCCN1CCOCC1`, the growth inhibition runs as follows: (at 1.2 µM) -1%; (at 3.7 µM) 5%; (at 11.0 µM) 6%; (at 33.0 µM) 2%; (at 100.0 µM) 4%.
